The record followed here is PubChem BioAssay AID624354 (Sanford-Burnham Center for Chemical Genomics, 2012).

Screen size: about 360,000 compounds; about 3,800 (1.1%) were called active. This excerpt belongs to a sample that is enriched for actives. Values without a mark were called inactive.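 How the source made its calls: active means compounds causing at least 50% loss of cell viability in the single-dose screen, relative to plate controls; inactive means the rest.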

The test can be described thus: TRAIL-exposed caspase-8 expressing cell killing – NB7+C8 cells, ATPlite luminescence, TRAIL sensitizer project, primary screen (AID 624354). The following applies: at 10 µM, active compounds read high. Background: In ATP-based viability assays light output follows the ATP content of the culture.
Regarding `CSCc1ccc(C(=O)Nc2cc(C)cc(C)c2)cc1`, the inhibition (viability loss, TRAIL sensitization) is 66.6% (active).

With `CCOC(=O)C1CCCN(C(=O)c2ccc(N(C)C)cc2)CC1` (stereo unspecified), the inhibition (viability loss, TRAIL sensitization) was -15.3%.

Consider `COc1ccc(C2SCCN2S(=O)(=O)c2ccccc2)cc1OC` (stereo unspecified), for which the inhibition (viability loss, TRAIL sensitization) is 0.617%.

Regarding `COc1ccc(-n2nnnc2SCC(=O)NCc2cccs2)cc1`, the inhibition (viability loss, TRAIL sensitization) was 1.36%.

Regarding `O=C(N/N=C/c1ccccc1O)/C(=C/c1ccccc1)CCO`, the inhibition (viability loss, TRAIL sensitization) is 51.4% (active).

With `Cc1ccc(/C=C2\CCn3c2nc2cc(C(=O)O)ccc2c3=O)c(C)c1`, the inhibition (viability loss, TRAIL sensitization) is 5.96%.

Consider `CC(=O)Nc1c(-c2ccc(C)cc2)nc2ccc(Cl)cn12`, for which the inhibition (viability loss, TRAIL sensitization) was -3.92%.

As to `Cc1ccc(C(=O)Nc2ccn(C)n2)cc1`, the inhibition (viability loss, TRAIL sensitization) was 14.4%.

On to `O=c1c(-c2ccccc2)cnc2n1CCS2`, for which the inhibition (viability loss, TRAIL sensitization) is -0.958%.

Regarding `COC(=O)c1c(NC(=O)COc2ccc(Cl)cc2Cl)sc2c1CC(C)(C)NC2(C)C`, the inhibition (viability loss, TRAIL sensitization) is 92.1% (active).

As for `O=C(NNC(=O)c1cc(S(=O)(=O)N2CCCCC2)ccc1Cl)c1ccccc1O`, the inhibition (viability loss, TRAIL sensitization) was 14%.

`COc1ccc(/C=N/N=C/c2c[nH]c(=O)c(C#N)c2Nc2ccccc2)cc1`: the inhibition (viability loss, TRAIL sensitization) is 19.4%.

As for `O=C(O)c1cc(S(=O)(=O)N(Cc2ccccc2)c2ccccc2)ccc1Cl`, the inhibition (viability loss, TRAIL sensitization) is -9.38%.

Take `COc1ccc(C(CCN(Cc2ccc(OC)c(OC)c2)C(=O)CCl)c2ccccc2)cc1` (stereo unspecified): the inhibition (viability loss, TRAIL sensitization) is 97.3% (active).

With `CCN(Cc1ccncc1)C(=S)Nc1ccccc1C`, the inhibition (viability loss, TRAIL sensitization) was -14.3%.

For `CN(C(=O)CSc1nnc(-c2ccc3c(c2)OCO3)o1)C1CCS(=O)(=O)C1` (stereo unspecified), the inhibition (viability loss, TRAIL sensitization) was -7.74%.

In the case of `COC(=O)[C@@]12C[C@@H](CC(=O)N3CCCCC3)C(=O)N(Cc3ccc4c(c3)OCO4)C1=CCC(C)(C)C2`, the inhibition (viability loss, TRAIL sensitization) is -12.6%.

Take `O=C(NCc1ccc(Cl)cc1)c1cc2c(nc3sccn32)s1`: the inhibition (viability loss, TRAIL sensitization) was 0.401%.

As to `Fc1ccc(-c2ccc(CNCc3ccccn3)o2)cc1Cl`, the inhibition (viability loss, TRAIL sensitization) is 4.36%.

`O=C(CC1SC(N2CCOCC2)=NC1=O)Nc1ccccc1F` (stereo unspecified): the inhibition (viability loss, TRAIL sensitization) is 7.68%.

Consider `O=C(/C=C/c1ccc2c(c1)OCCO2)c1ccc(O)cc1`, for which the inhibition (viability loss, TRAIL sensitization) was 58.1% (active).

For `Cc1ccc(C(=O)NNC2=Nc3cc([N+](=O)[O-])ccc3OC2)cc1`, the inhibition (viability loss, TRAIL sensitization) is -18%.

`CCCCc1c(-c2ccc(Cl)cc2)ncn1CCc1ccccc1OC`: the inhibition (viability loss, TRAIL sensitization) is 31.8%.

Take `CC(=O)CSc1nnc(CSc2ncccn2)n1C1CCCCC1`: the inhibition (viability loss, TRAIL sensitization) is -3.63%.

In the case of `CC(=O)N1CCCc2cc(S(=O)(=O)N3CCCC(C(=O)N4CCN(c5cccc(Cl)c5)CC4)C3)ccc21` (stereo unspecified), the inhibition (viability loss, TRAIL sensitization) is 35.8%.

Take `OC1CN=C2Sc3ccccc3N2C1` (stereo unspecified): the inhibition (viability loss, TRAIL sensitization) is -13.7%.
